This passage reports Potency, viability change, negative = cytotoxic and activity change, negative = cytotoxicity results from PubChem BioAssay (Tox21).

Results filed as inconclusive are left out. A number with no mark means an inactive call. Active and inactive are the calls of the source. The call rests on the fitted dose curve; in most records, active means well fitted cell-killing curve with a large enough effect in the repeat runs; inconclusive means weak or mixed curves, or effect the other way; inactive means flat fitted curve, though single readings scatter.

Test [1] in a line: cAMP Responsive Elements (CRE) small molecule antagonists, cell-based qHTS assay: qHTS cell viability counter screen (AID 2060913). Further: nearly all actives have a fitted effect of over 40% in size. In short, it runs like this:
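Cytotoxicity read in the same wells as the CRE-bla HEK293T antagonist assay: after 3 h compound with 0.25 uM NKH477 final and 2 h beta-lactamase substrate, CellTiter-Glo luminescence measured.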
Background: Quantitative high-throughput screening tests each substance at several concentrations.

Test [2] is described as follows: cAMP Responsive Elements (CRE) small molecule agonists, cell-based qHTS assay: qHTS cell viability counter screen (AID 2060914). Further: nearly all actives have a fitted effect of over 50% in size. The gist of the method: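 In the same wells as the reporter read, viability of CRE-bla HEK 293T cells was quantified by CellTiter-Glo luminescence after a 3 h compound exposure.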
On the % scale 0 is the no-effect control and ±100 the full control effect.

Take `CCOC(=O)CC(CC(=O)OCC)(OC(C)=O)C(=O)OCC`: the Potency entry in test [1] and in test [2] was “inactive” each time.

Consider `O=C1CCCCCCCCCCOCCCCO1`, for which the Potency result in test [1] and in test [2] was “inactive” each time.

In the case of `Cc1cc(C(C)(C)C)c(O)c(C(C)(C)C)c1`, the Potency entry in test [1] and in test [2] was “inactive” each time.

For `CCOC(OCC)C(=O)c1ccccc1`, the Potency result in test [1] and in test [2] was “inactive” throughout.

As for `Nc1nc(=O)n([C@@H]2O[C@H](CO)[C@@H](O)[C@@H]2F)cc1I`, the Potency result in test [1] and in test [2] was “inactive” throughout.

Consider `CC(C)OC(=O)C(C)N(C(=O)c1ccccc1)c1ccc(F)c(Cl)c1` (stereo not drawn), for which the Potency entry in test [1] and in test [2] was “inactive” in each case.

As to `Cc1ccsc1C(=CCCN1CCC[C@@H](C(=O)O)C1)c1sccc1C`, the Potency result in test [1] and in test [2] was “inactive” each time.

As for `CN(C)CCc1c[nH]c2ccc(C[C@H]3COC(=O)N3)cc12`, the Potency entry in test [1] and in test [2] was “inactive” each time.

For `O=C(CN1CCNCC1)NC1CCCCC1`, the Potency result in test [1] and in test [2] was “inactive” each time.

As for `CC(=O)OCCN(CCOC(C)=O)c1ccc(N=Nc2ccc([N+](=O)[O-])cc2C#N)cc1`, the Potency result in test [1] and in test [2] was “inactive” each time.

`CCCCCCCCCCl`: the Potency entry in test [1] and in test [2] was “inactive” each time.

`COC(=O)c1cc(Cl)c(NC(C)=O)cc1OC`: the Potency result in test [1] and in test [2] was “inactive” throughout.

In the case of `Nc1ccc([N+](=O)[O-])c(C(F)(F)F)c1`, the Potency result in test [1] and in test [2] was “inactive” each time.

As to `CNS(=O)(=O)CCc1ccc2[nH]cc(C3CCN(C)CC3)c2c1`, the Potency result in test [1] and in test [2] was “inactive” throughout.

In the case of `C[n+]1ccccc1/C=N/O`, the Potency entry in test [1] and in test [2] was “inactive” each time.

Take `CCCCN1C[C@H](O)[C@@H](O)[C@H](O)[C@H]1CO`: the Potency entry in test [1] and in test [2] was “inactive” each time.

Take `CC(C)(Oc1ccc(Cl)cc1)C(=O)O`: the Potency result in test [1] and in test [2] was “inactive” each time.

As for `c1ccc2[nH]ccc2c1`, the Potency entry in test [1] and in test [2] was “inactive” each time.

For the compound `CCc1ccc(C=O)cc1`, the Potency result in test [1] and in test [2] was “inactive” in each case.

Consider `CC(=O)Nc1ccc(CC(=O)O)cc1`, for which the Potency entry in test [1] and in test [2] was “inactive” each time.

Take `NC(=O)c1ncn([C@@H]2O[C@H](CO)[C@@H](O)[C@H]2O)c1O`: the Potency result in test [1] and in test [2] was “inactive” each time.

Take `OCc1ccccc1O`: the Potency result in test [1] and in test [2] was “inactive” throughout.

Consider `Cc1nc2ccccc2s1`, for which the Potency entry in test [1] and in test [2] was “inactive” each time.

`CN=C(N)NC(=O)Nc1c(C)cccc1C`: the Potency result in test [1] and in test [2] was “inactive” in each case.

As to `CC1(C)O[C@H]2CC(=O)OC[C@]23[C@H]2CC[C@@]4(C)[C@H](c5ccoc5)OC(=O)[C@H]5O[C@]54[C@]2(C)C(=O)C[C@@H]13`, the Potency entry in test [1] and in test [2] was “inactive” throughout.

As to `Cc1cccc(C)c1NC(=O)CN1CCCC1`, the Potency entry in test [1] and in test [2] was “inactive” in each case.

Turning to `OCCCCC(O)CO` (stereo not drawn), the Potency entry in test [1] and in test [2] was “inactive” throughout.

On to `COc1ccc(CCN(C)CCCN2CCc3cc(OC)c(OC)cc3CC2=O)cc1OC`, for which the Potency result in test [1] and in test [2] was “inactive” throughout.

`Cn1cnc([N+](=O)[O-])c1Sc1ncnc2nc[nH]c12`: the Potency result in test [1] and in test [2] was “inactive” in each case.

Turning to `CC(C)(O)CCc1ccccc1`, the Potency entry in test [1] and in test [2] was “inactive” each time.

In the case of `C=CC(=O)OCCCCCC`, the Potency result in test [1] and in test [2] was “inactive” in each case.

For the compound `CCOc1ccc(NC(C)=O)cc1N`, the Potency result in test [1] and in test [2] was “inactive” in each case.

Consider `C#CCN[C@@H]1CCc2ccccc21`, for which the Potency entry in test [1] and in test [2] was “inactive” throughout.

Turning to `C=CC(=O)O`, the Potency entry in test [1] and in test [2] was “inactive” each time.

Take `C[C@H](CCC(=O)O)[C@H]1CC[C@H]2[C@@H]3C(=O)C[C@@H]4CC(=O)CC[C@]4(C)[C@H]3CC(=O)[C@]12C`: the Potency entry in test [1] and in test [2] was “inactive” throughout.

On to `C[C@@H]1C[C@H]2[C@@H]3C[C@H](F)C4=CC(=O)C=C[C@]4(C)[C@@]3(F)[C@@H](O)C[C@]2(C)[C@@]1(O)C(=O)CO`, for which the Potency entry in test [1] and in test [2] was “inactive” throughout.

Regarding `CCCCCCNC(=O)n1cc(F)c(=O)[nH]c1=O`, the Potency result in test [1] and in test [2] was “inactive” in each case.

Consider `O=C(O)c1ccccc1Cl`, for which the Potency result in test [1] and in test [2] was “inactive” each time.

Take `CN(C)CCOC(c1ccccc1)c1ccc(Br)cc1` (stereo not drawn): the Potency entry in test [1] and in test [2] was “inactive” each time.

Regarding `CCN(CC)CC`, the Potency entry in test [1] and in test [2] was “inactive” each time.

Consider `O=C(O)C[C@H](O)C[C@H](O)/C=C/c1c(C2CC2)nc2ccccc2c1-c1ccc(F)cc1`, for which, in test [1], the viability change, negative = cytotoxic was 5.03% [at 18.9 µM]. Further, the activity change, negative = cytotoxicity in test [2] is 17.9% [at 18.9 µM].

Regarding `O=C(c1ccccc1)c1ccc(O)cc1O`, the Potency entry in test [1] and in test [2] was “inactive” each time.

For `CN1Cc2cc(C(=O)N3CCC(C4CCNCC4)CC3)ccc2N[C@@H](CC(=O)O)C1=O`, the Potency entry in test [1] and in test [2] was “inactive” throughout.

Take `CO[Si](CCC1CCC2OC2C1)(OC)OC` (stereo not drawn): the Potency result in test [1] and in test [2] was “inactive” each time.

For `CC(N)CCCC(C)(C)O` (stereo not drawn), the Potency entry in test [1] and in test [2] was “inactive” throughout.

On to `CCCOC(=O)C(C)O` (stereo not drawn), for which the Potency result in test [1] and in test [2] was “inactive” each time.

Turning to `CCCCCC`, the Potency result in test [1] and in test [2] was “inactive” throughout.

Take `O=C1c2ccccc2S(=O)(=O)N1CCCCN1CCN(c2ncccn2)CC1`: the Potency result in test [1] and in test [2] was “inactive” throughout.

`CC1(C)O[C@@H]2C[C@H]3[C@@H]4CCC5=CC(=O)C=C[C@]5(C)[C@@]4(F)[C@@H](O)C[C@]3(C)[C@]2(C(=O)CO)O1`: the Potency result in test [1] and in test [2] was “inactive” each time.
